The full list was thinned out, with hits kept by preference.
Dicer processing – human Dicer pre-microRNA cleavage inhibition; hit rate 6% among 47,000; Q9UPY3; z-score at 25 µM; cat-ELCCA pre-miR-21 Dicer processing, chemiluminescence; hits give high values; in the data active = z-score above about 3, passing the limit was not always enough;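 note: plate controls were vehicle for no effect and no enzyme for full effect; higher signal means more uncleaved substrate so more Dicer inhibition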
The depositor's hits bear a star.

SMILES	Dicer processing
Cc1ccc(-n2cnc3cc(NCc4ccncc4)ccc32)cc1	12.6
O=C(O)C(Cc1ccc(O)cc1)NC1CCS(=O)(=O)C1 (stereo unspecified)	1.24
Clc1cc2nsnc2cc1Cl	0.42
Cc1ccc2c(c1)-c1cc(C)nn1C(c1ccc(O)c(O)c1)N2 (stereo unspecified)	3.46*
Oc1ccc2ncccc2c1C(Nc1ccccn1)c1ccc(F)cc1 (stereo unspecified)	0.2
COc1ccc(-c2cnc3c(-c4ccc(OC)c(OC)c4)cnn3c2N)cc1OC	2.97
CCN1CCN(Cc2c(O)ccc3c(=O)c(Oc4cc(C)cc(C)c4)c(C(F)(F)F)oc23)CC1	2.59
Cc1n[nH]c(C)c1Sc1nnnn1-c1ccccc1	-1.73
CN(C)S(=O)(=O)c1ccc(C(=O)Nc2nnc(-c3ccc(Br)cc3)s2)cc1	3.16*
CC(=O)NNC(=S)Nc1cccc(F)c1	-1.19
Cc1ccc(C2Nc3ccccc3NC3=C2C(=O)CC(c2cccs2)C3)cc1 (stereo unspecified)	3.24*
CCn1c2c(c(=O)[nH]c1=O)C(c1cccc(Cl)c1)C1=C(N2)c2ccccc2C1=O (stereo unspecified)	-0.43
COC(=O)c1ccc(COc2cc(C)cc(C)c2)o1	-0.02
COC(=O)C1=C(C)Nc2ncnn2C1c1cccc(F)c1 (stereo unspecified)	-0.01
COC(=O)c1ccc(C2/C(=C(/O)c3ccc(C)cc3)C(=O)C(=O)N2c2cccnc2)cc1 (stereo unspecified)	9
COc1cccc(/C=N/NC(=O)CN2C(=O)CSc3ccccc32)c1	3.19*
CC(Oc1ccc(Oc2ccc(C(F)(F)F)cc2)cc1)C(=O)Nc1ccc(Cl)cc1 (stereo unspecified)	-1.21
CCCOc1ccccc1C1C(C(=O)OC(C)C)=C(C)Nc2nnnn21 (stereo unspecified)	-0.05
O=S(=O)(c1ccc(Cl)cc1)N1CCSCC1	0.73
CCOC(=O)c1c(C)nn(-c2ncccc2N)c1C	0.83
CN(NC(=O)c1ccccc1Cl)c1cccc(F)c1C#N	-0.07
CCC(=O)Nc1sc(C(=O)OC)c(C)c1C(=O)OC	-0.34
CSc1ccc(/C=C(\C#N)S(=O)(=O)c2ccc(Cl)cc2Cl)s1	-0.6
O=C(O)CCC(=O)NCC(=O)c1ccc(OC(F)F)cc1	-0.5
N#Cc1c(-c2ccc(Cl)cc2)[nH]c(SCc2ccccc2)nc1=S	3.55*
SMILES	Dicer processing
COc1cc(C2Nc3ccccc3-c3nnc(SC)nc3O2)ccc1O (stereo unspecified)	26.6
O=S(=O)(c1ccc2ccccc2c1)N1CC=C(c2ccccc2)CC1	-0.32
Nc1ccc(Sc2ccc(Cl)cc2)nc1	1.13
Cc1ccc(C(=O)Cn2c(C)[n+](C)c3ccccc32)cc1	-0.17
COc1ccc(-c2noc(COc3ccc(Cl)cc3)n2)cc1	2.83
Cn1c(=O)c2[nH]c(CN3CCOCC3)nc2n(C)c1=O	-2.34
CN(CCO)c1c[nH]c(=O)[nH]c1=O	-1.63
N#C/C(=C1C=C/C(=N\O)C(Br)=C/1)c1ccccc1	-0.66
CSCCC1Oc2ccccc2C2CC(c3ccccc3O)=NN12 (stereo unspecified)	3.78
COc1ccc(S(=O)(=O)Nc2ccc3oc4c(c3c2)CCCC4)cc1	1.41
NC(=O)CSc1nnnn1-c1ccccc1	4.88*
CN1CCN(c2nc3c(=O)[nH]c(N)nc3n2[C@H]2O[C@@H](CO)[C@H](O)[C@@H]2O)CC1	-1.39
CCn1cnc2cc(NCc3ccco3)ccc21	1.63
O=c1cc(C(F)(F)F)[nH]n1-c1nc2ccccc2s1	0.2
COC(=O)/C=C1\Nc2ccccc2NC1=O	-0.22
CC(=O)N1CCc2cc(NC(=S)NCc3cccs3)ccc21	0.57
CCn1c(=S)[nH]c2sc(C)c(C)c2c1=O	-1.06
O=C(NCc1ccco1)c1cc2n(n1)C(C(F)(F)F)CC(c1ccc3c(c1)OCO3)N2 (stereo unspecified)	3.79*
C[C@H](N)C(=O)Nc1ccc([N+](=O)[O-])cc1	-0.67
CCCOC(=O)C1=C(C)NC2=C(C(=O)CC(C)(C)C2)C1c1ccccc1OCC (stereo unspecified)	0.41
CCOC(=O)c1cnc(NC(=O)CSc2nnc3sc4ccccc4n23)s1	4.26*
CN(C)c1ccc(C2C(C#N)=C3N=C(N)c4ccccc4N3C3=C2C(=O)CCC3)cc1 (stereo unspecified)	3.43*
CCc1c(O)c(-c2ccccc2)c(=O)n(-c2ccccc2)c1-c1ccccc1	0.18
COc1ccc(-c2nc(SCc3ccccc3)nc(SC)c2C#N)cc1	-0.17
N#C/C(=C\Nc1ccc(Cl)cn1)S(=O)(=O)c1ccccn1	-2.11
SMILES	Dicer processing
CC(C)(C)OC(=O)N1CCCN(S(=O)(=O)c2ccc(N3C(=O)CC4(CCCC4)C3=O)c(Cl)c2)CC1	-1.3
COC(=O)CN(C#N)c1nc(N(C)C)nc(N(C)C)n1	0.85
Cc1cc(Cl)cc2c1C(=O)/C(=C\c1cc(Br)cs1)S2	1.04
COc1cccc(CC2CC(c3ccccc3)=NO2)c1OCc1c(Cl)cccc1Cl (stereo unspecified)	-2.52
Cc1ccc(-n2nnnc2SCCOc2ccc(C)c(C)c2)cc1	9.75*
CSC1=N/C(=C\c2cccc(Cl)c2)C(=O)N1Cc1ccc(Cl)cc1	0.77
Clc1ccc(Nc2nnns2)cc1	1.6
O=S(=O)(Nc1ccc2c(c1)OCCO2)c1ccc(-c2ccccn2)s1	-0.04
c1ccc2c(c1)oc1c(N3CCN(C4CCCC4)CC3)ncnc12	-0.51
COc1ccc(CN=C(C)C2CCOC2=O)cc1 (stereo unspecified)	-1.53
CC(C)c1ccc(NC(=S)NNC(=O)NC(=O)c2csc([N+](=O)[O-])c2)cc1	4.69*
Cc1nn(C)c2c1S(=O)(=O)N=C(N1CCOCC1)S2	0.34
Cn1cc(Cl)c(C(=O)NC2CCCCC2)n1	2.4
CC1=C(C(=O)Nc2cccc(C)n2)C(c2ccsc2)C2=C(CC(C)(C)CC2=O)N1 (stereo unspecified)	0.2
CCOCCOC(=O)C1=C(C)NC2=C(C(=O)CC(c3ccccc3)C2)C1c1ccc(F)cc1 (stereo unspecified)	1.63
CCCCCc1ccc(C(=O)NC(=S)Nc2c(C(=O)OCC)cnn2C)cc1	-2.97
O=c1[nH]c(=O)n(C2CCCO2)cc1F (stereo unspecified)	1.7
Cc1cc2n(n1)C(c1ccc(C(=O)O)cc1)Nc1c(C)cccc1-2 (stereo unspecified)	2.41
CCn1c(/C=C/c2ccc3c(c2)OCO3)nc2ccccc2c1=O	5.12*
O=C(CSc1nc2ccccc2nc1N1CCOCC1)N1CCN(C2CCCCC2)CC1	1.99
CC(C)(C)c1cc2nc3c(c(=O)n2[nH]1)CN(C1CCCCC1)C3=O	-1.3
COc1cccc(C2C3=C(CC(C)(C)CC3=O)OC3=C2C(=O)CC(C)(C)C3)c1O	0.63
N#C/C(=C\Nc1ccc(Cl)cn1)S(=O)(=O)c1ccccc1	3.23*
Cc1n(CC(=O)c2ccc(F)cc2)c2ccccc2[n+]1C	4.79*
CCCCN1C(=O)C2(/C(=C(/O)c3ccc4c(c3)CC(C)O4)C(=O)C(=O)N2CCOC)c2ccccc21 (stereo unspecified)	4.94*
